assay: qHTS profiling of inhibitors of Plasmodium falciparum (HB3) proliferation (acoustic dispense); conditions: P. falciparum HB3 in erythrocytes, SYBR Green, 72 h; at 49.8 µM (top of the series) unless noted
Excerpt: Plasmodium falciparum is a virulent malarial parasite that kills 1-2 million people worldwide each year. Transmitted by mosquitoes, the sporozoite form of the parasite enters the blood stream to infect hepatocytes, where they become merozoites that infect red blood cells (erythrocytes). Within erythrocytes, merozoites begin a […] cycle of growth and division, after which the parasite is released to infect new red blood cells. Gametocytes, which form within erythrocytes as well, circulate in the bloodstream and are ingested by the mosquito, thereby completing the life cycle. To profile malarial isolates for differential chemical responses and to identify inhibitors of malarial growth, an assay that measures P. falciparum growth and replication within erythrocytes was employed. This assay uses a DNA binding fluorescent dye (SYBR Green) to detect parasite DNA following cell lysis. Because mature erythrocytes lack DNA, only Plasmodium-derived DNA is detected.
The SYBR Green viability assay was adapted from a method described previously (Plouffe et al., 2008). For screening 3 ul culture medium was dispensed into 1536 well black clear bottom plates (Aurora Biotechnologies) using a Multidrop Combi (Thermo Fisher Scientific Inc.), 23 nL of compounds in DMSO were added by an acoustic dispenser (EDC Biosystems), and 5 ul of erythrocytes infected with P. falciparum (0.3% parasitemia, 2.5% hematocrit final concentration) were added. The plates were incubated at 37 C in a humidified incubator in 5% CO2 for 72 h, and 2 ul lysis buffer (20 mM Tris HCl, 10 mM EDTA, 0.16% saponin, 1.6% triton X, 10X SYBR Green I supplied as 10,000X […] by Invitrogen) was added to each well. The plates were mixed for 25 sec with gentle shaking and incubated overnight at room temperature in the dark. The following morning, fluorescence intensity at 485(14) nm excitation and 535(25) nm emission wavelengths was measured on an EnVision (Perkin Elmer) plate reader. Plate reads were normalized relative to the control inhibitor (0.29 uM artemisinin) and vehicle (DMSO) wells present on each plate and then corrected by an algorithm using vehicle-only control plates at the beginning and end of the compound plate stack.

In order of falling activity (normalised, proliferation):
1. CO[C@H]1CCC(O[C@H]2C[C@H]([C@]3(C)CC[C@]4(C[C@H](O)[C@@H](C)[C@@H]([C@@H](C)C=C(C)C(=O)[C@H](C)C[C@H](C)C(=O)O)O4)O3)O[C@]3(O[C@@H]([C@H]4O[C@@](O)(CO)[C@H](C)C[C@H]4C)C[C@H]3C)[C@H]2C)O[C@H]1C (stereo partly specified)  120%
2. CC=C1C2C=C(C)CC1(N)c1ccc(=O)[nH]c1C2 (stereo unspecified)  103%
3. CC(=O)Nc1nnc(S(N)(=O)=O)s1  89.5%
4. CN1C(=O)C[C@H](C(=O)N[C@@H](Cc2cnc[nH]2)C(=O)N2CCC[C@@H]2C(N)=O)NC1=O  72.5%
5. CC(=Cc1csc(C)n1)[C@@H]1C[C@H]2O[C@@H]2CCC[C@H](C)[C@@H](O)[C@@H](C)C(=O)C(C)(C)[C@@H](O)CC(=O)O1  10.3%
6. CC1=C(O)C(=O)C=C2C1=CC=C1[C@@]2(C)CC[C@@]2(C)[C@@H]3C[C@](C)(C(=O)O)CC[C@]3(C)CC[C@]12C  7.07%
7. CC(=O)N(O)CCCP(=O)(O)O  2.97%
8. CC=C(C)C(=O)N[C@@H](c1ccccc1)[C@@H](O)C(=O)O[C@H]1C[C@@]2(O)[C@@H](OC(=O)c3ccccc3)[C@@H]3[C@]4(OC(C)=O)CO[C@@H]4C[C@H](O)[C@@]3(C)C(=O)[C@H](OC(C)=O)C(=C1C)C2(C)C  2.88%
9. COC1=CC(C)=C[C@@H](C)[C@@H](O)[C@@H](C)CC(C)=CC=C[C@H](OC)[C@H]([C@@H](C)[C@@H](O)[C@H](C)[C@@]2(O)C[C@@H](O)[C@H](C)[C@@H](C(C)C)O2)OC1=O  0.863%
10. C[C@@H]1C[C@@H]([C@H](O)CC2CC(=O)NC(=O)C2)C(=O)[C@@H](C)C1  0.071%
11. O=c1[nH]c2ccc(Cl)cc2c(N[C@@H]2CN3CCC2CC3)c1-c1nc2ccccc2[nH]1  -0.29%
12. CC(C)(N)CNC(=O)CC1CCC2(CC1)OOC1(O2)C2CC3CC(C2)CC1C3 (stereo unspecified)  -0.313%
13. O=C(C[C@@H]1NCCC[C@@H]1O)Cn1cnc2ccccc2c1=O  -0.592%
14. C[C@H]1CCCC=CC2C[C@H](O)C[C@@H]2[C@H](O)C=CC(=O)O1 (stereo partly specified)  -0.991%

Work on `COC(=O)[C@@]1(OC)C[C@@H]2O[C@@]1(C)n1c3ccccc3c3c4c(c5c6ccccc6n2c5c31)C(=O)N(C)C4` yielded an activity (normalised, proliferation) of -0.375% [at 16.5 µM].

Compound `C[C@]12O[C@H](C[C@@]1(O)C(=O)O)n1c3ccccc3c3c4c(c5c6ccccc6n2c5c31)CNC4=O` has an activity (normalised, proliferation) of 8.93% [at 4.15 µM].

Source: PubChem BioAssay AID743366 (National Center for Advancing Translational Sciences (NCATS), 2014)
